High-throughput results (PubChem)
An excerpt weighted towards active compounds, which were near 1.2% of everything screened.
IL1B NFkB pot: enhances IL-1B driven NFkB nuclear translocation; activation, % at 2 µM; actives 0.3% (n = 94,000); HUVEC IL-1B NFkB p65 nuclear translocation imaging;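 active = activation above 40%, about the mean plus 3 SD, also judged a hit on visual image review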;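 also: percent activation is computed from the nuclear over cytoplasmic p65 intensity ratio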
NFkB transloc inh: blocks IL-1B driven NFkB nuclear translocation in HUVEC cells; HUVEC IL-1B NFkB p65 nuclear translocation imaging; inhibition, % at 2 µM; actives 0.43% (n = 94,000); AID 796;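 active = inhibition above about 30% together with a positive call from visual inspection of the well image, limit read from the data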;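 also: nuclear over cytoplasmic p65 intensity ratio measured by imaging; 0% = IL-1B stimulated DMSO wells and 100% = unstimulated DMSO wells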
sEH inh: soluble epoxide hydrolase (human) inhibition | recombinant human sEH enzymatic activity assay | actives 0.34% (n = 91,000) | inhibition, % at 2 µM; in the data active = inhibition above about 80%
Target sequence (P34913 whole entry, looked up): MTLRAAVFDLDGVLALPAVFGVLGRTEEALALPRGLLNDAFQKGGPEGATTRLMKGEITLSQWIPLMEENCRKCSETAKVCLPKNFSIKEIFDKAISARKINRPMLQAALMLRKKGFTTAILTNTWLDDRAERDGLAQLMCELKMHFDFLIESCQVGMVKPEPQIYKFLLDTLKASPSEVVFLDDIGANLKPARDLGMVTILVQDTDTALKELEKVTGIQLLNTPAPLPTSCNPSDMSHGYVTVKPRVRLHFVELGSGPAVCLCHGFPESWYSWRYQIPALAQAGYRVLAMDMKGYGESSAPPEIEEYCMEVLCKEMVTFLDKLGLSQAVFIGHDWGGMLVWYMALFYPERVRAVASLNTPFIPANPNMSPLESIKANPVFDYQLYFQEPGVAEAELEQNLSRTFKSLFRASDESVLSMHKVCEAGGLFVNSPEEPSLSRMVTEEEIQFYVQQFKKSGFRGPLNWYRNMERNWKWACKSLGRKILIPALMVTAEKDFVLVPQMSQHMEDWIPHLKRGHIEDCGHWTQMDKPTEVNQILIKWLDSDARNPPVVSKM
sEH act: soluble epoxide hydrolase (human) activation; purified human sEH enzymatic activity, activator screen; activation, % at 2 µM; actives 0.04% (n = 91,000); in the data active = activation above about 37%
IL1B cytotox: toxic to HUVEC cells under IL-1B stimulation; HUVEC cell count loss, Hoechst imaging, IL-1B stimulated; actives 0.41% (n = 94,000); cell count reduction, % at 2 µM;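 active = cell count reduction more than 3 SD above the screen-wide mean, cut at about 70% in these data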;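 also: normalized per plate to untreated control cells as the no-loss baseline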
Active calls of the source: *; . = no result given.

SMILES	IL1B NFkB pot	NFkB transloc inh	sEH inh	sEH act	IL1B cytotox
COc1ccc(C2CCCN2C(=O)Nc2ccccc2)cc1OC (stereo not drawn)	-22	22	27	-28	-5
O=C(Nc1cccc(F)c1)NC1CC2CCCC(C1)N2C1CC1 (stereo not drawn)	6	-6	84*	-84	17
CCOC(=O)C1=C(C)NC(=O)C(C(N)=O)C12CCCC2 (stereo not drawn)	9	-9	1	0	0
O=C(c1ccc(Cl)c(S(=O)(=O)NCc2ccco2)c1)N1CCN(c2ccc(F)cc2)CC1	-36	36*	-5	4	-6
O=C(NCCSc1c[nH]c2ccccc12)C1CC1	5	-5	0	2	-22
CC1(C)CC(=O)C=C(NCC2CCCO2)C1 (stereo not drawn)	19	-19	-4	3	12
Clc1ccccc1Sc1cnc2ccccc2n1	-36	36*	15	-14	-10
COc1cc(OC)c2c(C)c(Cl)c(=O)oc2c1	4	-4	-6	6	-10
CC1=NN(c2ccccc2)C(=O)C1(C)C	-50	50*	-13	13	-1
Cc1oc(-c2ccccc2F)nc1CN1CCC(C(=O)NC2CCCCCCC2)CC1	-1	1	91*	-91	-10
CC(=O)Nc1ccc(NC(=O)CN2CCN(c3cccc(C(F)(F)F)c3)CC2)cc1	-34	34*	1	-2	-24
O=C(O)CSc1nnc(-c2ccccc2)o1	.	.	-12	9	.
CCN(C(=O)Cc1cccs1)c1nnc(-c2cccnc2)s1	-6	6	21	-21	-1
COc1ccc(-c2nn3c(-c4ccccc4)nnc3s2)cc1	0	0	-5	5	-9
Cc1cc(C)n(-c2nc3ccccc3[nH]c2=O)n1	3	-3	-10	7	87*
CCOCCCNC(=O)CCCOc1ccccc1	-2	2	1	0	-28
CN(C)S(=O)(=O)c1cccc(C(=O)OCC(=O)Nc2ccccc2OC(F)F)c1	-6	6	10	-8	-2
O=C1c2cccc3c([N+](=O)[O-])ccc(c23)C(=O)N1c1ccc(Cl)cn1	-30	30*	11	-9	83*
CCCCSC1=C(C#N)C(c2ccccc2C)C(C(=O)OCC)C(=O)N1 (stereo not drawn)	-7	7	6	-3	10
O=C(NC1CCCCCCC1)C1CCN(c2nc3ccccc3o2)CC1	-17	17	93*	-93	5
COc1ccccc1N1CCN(C(=O)CSc2ncccc2-c2nc3ccccc3[nH]2)CC1	21	-21	-2	4	25
O=C(NCC1COCCO1)C1CCN(S(=O)(=O)c2ccccc2)CC1 (stereo not drawn)	-96	96*	4	-4	94*
COc1cccc(C(=O)Oc2cc(N)n(S(=O)(=O)c3ccc(C)cc3)n2)c1OC	-33	32*	-10	8	-4
CCc1[nH]nc2c1C(c1cccnc1)C(C#N)=C(N)O2 (stereo not drawn)	43*	-43	-3	-2	-115
CCOc1cc(C2C(C(=O)c3ccc(C)o3)=C(O)C(=O)N2CCc2ccccc2)ccc1O (stereo not drawn)	-47	47*	0	0	-27
SMILES	IL1B NFkB pot	NFkB transloc inh	sEH inh	sEH act	IL1B cytotox
COC(=O)Cc1cc(=O)[nH]c(/N=C(/NC(=O)c2ccccc2)Nc2ccccc2C)n1	16	-16	5	-6	-14
CN(C)C(=O)NCc1ccc(S(N)(=O)=O)cc1	-7	7	5	-4	87*
O=c1ccc(NS(=O)(=O)c2ccccc2)cn1Cc1ccc(Cl)c(Cl)c1	-9	9	-6	7	19
COc1cc(N(C)C)c(NC(C)=O)cc1C(=O)O	10	-10	0	0	85*
CC(C)(C)NC(=O)C(c1ccsc1)N(CCc1ccccc1)C(=O)Cn1nnc2ccccc21 (stereo not drawn)	-58	58*	5	-2	-1
O=C(NCCCN1CCN(c2cccc(Cl)c2)CC1)c1cccc(N2CCCC2=O)c1	46*	-46	17	-15	-19
CCOC(=O)c1sc(NC(=O)CSc2nc(-c3ccco3)cc(C(F)(F)F)n2)c(C(=O)OC(C)C)c1C	14	-14	4	2	-20
O=C(Nc1nnc(C2CCCC2)s1)C1CCC1	40*	-40	-2	1	9
COC(=O)C1=C(C)N(C)C(C)=C(C(=O)OC)C1c1ccccn1	5	-5	4	-4	22
Clc1ccc(Sc2cnc3ccccc3n2)cc1	-17	17	-3	4	14
